# Measurements published in ChEMBL document CHEMBL3433997, “St. Jude Leishmania screening dataset” (2016).
# Legend:
# Type in all cases: functional
# [1] = molecular target: Solute carrier family 2, facilitated glucose transporter member 1 (Homo sapiens) (UniProt P11166); assay: ST_JUDE_LEISH: Cytotoxicity at 2uM final concentration against transgenic Leishmania Mexicana promastigotes LmGLUT1 that are glucose transport deficient and complemented with the human glucose transporter GLUT1. Activity is measured by DNA content using SYBR green in vitro
# Sequence of Solute carrier family 2, facilitated glucose transporter member 1 (Homo sapiens) (P11166 whole entry): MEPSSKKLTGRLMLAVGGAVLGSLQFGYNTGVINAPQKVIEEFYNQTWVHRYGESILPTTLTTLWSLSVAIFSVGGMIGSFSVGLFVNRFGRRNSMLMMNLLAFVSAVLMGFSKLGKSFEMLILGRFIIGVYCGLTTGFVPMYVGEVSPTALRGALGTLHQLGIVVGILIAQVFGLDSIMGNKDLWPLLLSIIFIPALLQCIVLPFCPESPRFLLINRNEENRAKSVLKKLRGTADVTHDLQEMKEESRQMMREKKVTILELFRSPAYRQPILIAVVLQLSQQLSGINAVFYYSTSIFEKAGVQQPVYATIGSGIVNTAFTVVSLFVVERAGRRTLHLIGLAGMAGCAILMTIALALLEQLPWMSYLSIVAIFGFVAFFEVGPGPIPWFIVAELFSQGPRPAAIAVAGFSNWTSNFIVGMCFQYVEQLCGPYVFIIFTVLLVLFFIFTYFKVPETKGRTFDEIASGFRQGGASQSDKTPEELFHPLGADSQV
# [2] = molecular target: Hexose transporter 1 (Plasmodium falciparum) (UniProt O97467); assay: ST_JUDE_LEISH: Cytotoxicity at 2uM final concentration against transgenic Leishmania Mexicana promastigotes LmPfHT that are glucose transport deficient and complemented with the Plasmodium falciparum hexose transporter. Activity is measured by DNA content using SYBR green in vitro
# [3] = molecular target: Glucose transporter (Leishmania mexicana) (UniProt O61059); assay: ST_JUDE_LEISH: Cytotoxicity at 2uM final concentration against transgenic Leishmania Mexicana promastigotes LmGT2 that are glucose transport deficient and complemented with the L. Mexicana glucose transporter 2. Activity is measured by DNA content using SYBR green in vitro
SMILES,inhibition [1] [%],inhibition [2] [%],inhibition [3] [%]
CC(C)c1cc(Oc2c(I)cc(CCNC(=N)N)cc2I)ccc1O,-0.6,-0.01,-2.44
Cc1cccc2nc(-c3ccc(-c4cccc(CNCc5ccc(CN)cc5)c4)s3)[nH]c12,3.9,3.91,4.55
CN(C)CCCN1CCN(Cc2ccc(-c3ccc(-c4nc5ccccc5[nH]4)s3)cc2)CC1,11.2,8.38,12.1
O=[N+]([O-])c1ccc(N/C(=N\c2ccccc2Br)NC2CCCc3ccccc32)c(O)c1 (configuration not stated),0.73,-1.02,-1.9
CNC(=O)c1cnc(Nc2ccc(N3CCN(C)CC3)cc2)nc1Nc1cccc(OC)c1,3.74,2.74,5.02
O=C(NC1CCCc2ccccc21)[C@@H]1CCCN1C(=O)c1ccc(O)c(-c2ccc(Cl)c(Cl)c2)c1 (some centres not stated),0.06,-0.61,-0.01
O=C(Nc1ccc(-c2cccc(-c3nc4cc(C(F)(F)F)ccc4[nH]3)c2)cc1)Nc1ccc(Cl)c(Cl)c1,10.9,7.67,13
Fc1cc(Cl)ccc1Nc1ccnc2cc(-c3ccc(CNCCN4CCOCC4)o3)ccc12,1.58,1.07,0.9
Cc1ccc(Nc2nc(C)cc(NC3CCCC3)n2)cc1,29.3,19.7,10.8
CC(C)C(=O)n1ncc2c3c(N)nc(N)nc3ccc21,-0.81,-1.08,-0.01
COC(=O)c1ccc2c(-c3nc4ccc(OC)cc4[nH]3)c[nH]c2c1,11.5,10.3,8.93
Cc1cc(N[C@@H](Cc2ccccc2)C(=O)Nc2ccccc2)nc(NCC2CCCCC2)n1,12.8,11.3,10.7
COCCN1CCN(Cc2ccc(-c3cccc(-c4nc5ccccc5[nH]4)c3)cc2)CC1,-3.03,-1.3,-2.88
CCN(CC)CCNc1ccnc2[nH]c3ccc([N+](=O)[O-])cc3c12,3.68,3.92,3.99
CCCCCCN1CCC(NCc2ccc(OCCN3CCCC3)cc2)CC1,-1.34,-0.02,-0.15
CC(=O)Oc1cc(OCc2ccccc2)c(OC(C)=O)c(OCc2ccccc2)c1,6.3,5.31,-0.19
COc1ccc(C=NN=c2cc(C)[nH]c3ccccc23)c(OC)c1,54.4,66,55.3

SMILES,inhibition [1] [%],inhibition [2] [%],inhibition [3] [%]
COc1ccc2ncc(C)c(CCN3CCC(NCc4ccc5c(n4)NC(=O)CS5)CC3)c2c1,8.73,6.68,6.71
O=C(NC(=O)c1ccccc1)NC1CCN(c2ccnc3cc(Cl)ccc23)C1 (configuration not stated),-0.37,1.75,0.92
CC(C)(C)c1ccc(CNC(=O)c2ccc(-c3nc4ccc(Cl)cc4[nH]3)cc2)cc1,1.67,1.77,1.63
COc1ccc(CNC2CCN(C)CC2)cc1-c1ccc(S(=O)(=O)NCCN2CCCC2)s1,-3.47,-0.23,-2.9
Cc1nnc(-c2cccc(Nc3ccnc4cc(-c5nccs5)ccc34)c2)o1,11.2,11.8,9.75
Cc1ccc(-c2cc(C(=O)Nc3ccc(S(=O)(=O)N4CCOCC4)cc3)[nH]n2)c(O)c1C,4,0.56,-1.4
Cc1ccc(NC(=O)c2cc(Br)cc(N3CCC(N(C)C)CC3)c2)cc1F,7.55,7.67,6.75
CN(CCN)Cc1ccc(-c2ccc(-c3nc4cc(C(F)(F)F)ccc4[nH]3)s2)cc1,15.1,14.8,11.4
COc1ccc2nc(-c3ccccc3)cc(NCCCNc3cc(-c4ccccc4)nc4ccc(OC)cc34)c2c1,3.06,2.6,0.67
CC(C)c1cc(Oc2c(I)cc(CCNCc3ccccc3)cc2I)ccc1O,0.46,1.39,0.47
COc1c(C2CCN(CCCCNC(=O)c3ccc(-c4ccc(Cl)cc4)cn3)CC2)ccc2c1CCCC2,-1.51,-0.19,-2.15
C#CCOc1ccccc1CN1CCC(N2CCc3cc(NC(=O)c4cc(C)on4)ccc32)C1 (configuration not stated),2.61,1.64,4.74
Fc1ccc2[nH]c(-c3cccc(-c4ccc(CNCCc5ccncc5)cc4)c3)nc2c1,13.9,12.6,11.4
O=c1cc(NCCCN(Cc2ccccc2)Cc2ccccc2)[nH]c2ccccc12,0.48,4,5.36
Cc1ccc(Oc2ccccc2NC(=O)CCc2nc3ccccc3c(=O)[nH]2)cc1,0.1,0.95,2.88
N#Cc1cc(C(=O)c2cc(Cl)ccc2O)cn(-c2cccc(C(F)(F)F)c2)c1=O,8.27,7.71,5.33
CCOC(=O)c1c(CN(CC)CC)n(-c2ccccc2)c2cc(Br)c(O)cc12,2.14,3.81,1.76
